# Assay results taken from PubChem BioAssay (EPA / NIEHS).
# Activity calls are given as the source filed them. How the source made its calls: active means hit-call score of the fitted dose curve at least 0.9, where 1 is the maximum; inactive means score below 0.9.
# Assays:
# Details in all cases: mRNA level, 48 h; actives raise or lower the signal
# [1] = read-out: ABC Transporter (ABCB11), ABCB11 (gene 8647); assay: LTEA_HepaRG_ABCB11: Life Technologies and Expression Analysis (LTEA) Assay for ABC Transporter (ABCB11) using HepaRG (AID 2283463)
# Method in brief: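 Using HepaRG cultures held in 0.5% DMSO, chemicals were tested at half-log dilutions from 100 uM for 48 h. Induction or suppression of ABCB11 mRNA, normalized to ACTB, GAPDH and POLR2A, was fitted bidirectionally against vehicle.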
# [2] = read-out: ABC Transporter (ABCC2), ABCC2 (gene 1244); assay: LTEA_HepaRG_ABCC2: Life Technologies and Expression Analysis (LTEA) Assay for ABC Transporter (ABCC2) using HepaRG (AID 2283464)
# Method in brief: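 HepaRG cells were plated 48 h, switched to serum-free induction medium, then exposed in duplicate for 48 h to 8 concentrations (top 100 uM, half-log steps, 0.5% DMSO). ABCC2 mRNA was measured by qRT-PCR normalized to ACTB/GAPDH/POLR2A; bidirectional fitting versus DMSO.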
# [3] = read-out: Broad substrate specificity ATP-binding cassette transporter ABCG2 (Homo sapiens) (UniProt Q9UNQ0); assay: LTEA_HepaRG_ABCG2: Life Technologies and Expression Analysis (LTEA) Assay for ABC Transporter (ABCG2) using HepaRG (AID 2283465)
# Method in brief: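 Gene expression of ABCG2 in HepaRG liver cells is quantified by qRT-PCR following 48 h exposure across an eight-point series topping at 100 uM. Values come from bidirectional fitting relative to DMSO vehicle.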
# [4] = read-out: ATP-citrate lyase (ACLY), ACLY (gene 47); assay: LTEA_HepaRG_ACLY: Life Technologies and Expression Analysis (LTEA) Assay for ATP-citrate lyase (ACLY) using HepaRG (AID 2283466)
# Method in brief: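 ACLY expression changes in human HepaRG liver cells are quantified by qRT-PCR after 48 h exposure to test chemicals (maximum 100 uM, half-log steps). Values are fitted in both directions relative to 0.5% DMSO vehicle.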
# [5] = read-out: Peroxisomal acyl-coenzyme A oxidase 1 (ACOX1) gene, ACOX1 (gene 51); assay: LTEA_HepaRG_ACOX1: Life Technologies and Expression Analysis (LTEA) Assay for Peroxisomal acyl-coenzyme A oxidase 1 (ACOX1) gene using HepaRG (AID 2283467)
# Method in brief: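 Human HepaRG hepatic cultures, 48 h treatment with test chemicals up to 100 uM. ACOX1 expression read by qRT-PCR relative to 0.5% DMSO vehicle.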
# [6] = read-out: Alkaline Phosphatase, Placental (ALPP) gene, ALPP (gene 250); assay: LTEA_HepaRG_ALPP: Life Technologies and Expression Analysis (LTEA) Assay for Alkaline Phosphatase, Placental (ALPP) gene using HepaRG (AID 2283468)
# Method in brief: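 Differentiated human HepaRG cells were plated and cultured 48 h, then exposed in duplicate for 48 h in serum-free induction medium to eight half-log concentrations from 100 uM in 0.5% DMSO. ALPP mRNA was measured by TaqMan qRT-PCR, normalized to ACTB, GAPDH, POLR2A.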
# [7] = read-out: Bcl-2 (BAD) gene, BAD (gene 572); assay: LTEA_HepaRG_BAD: Life Technologies and Expression Analysis (LTEA) Assay for Bcl-2 (BAD) gene using HepaRG (AID 2283469)
# Method in brief: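 Activity values reflect up- or down-regulation of BAD mRNA in human HepaRG hepatic cells treated 48 h in serum-free medium, with eight-point half-log dosing capped at 100 uM and 0.5% DMSO vehicle.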
# [8] = read-out: Bcl-2 (BAX) gene, BAX (gene 581); assay: LTEA_HepaRG_BAX: Life Technologies and Expression Analysis (LTEA) Assay for Bcl-2 (BAX) gene using HepaRG (AID 2283470)
# Method in brief: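 qRT-PCR read-out of BAX mRNA, normalized to three housekeeping genes, after 48 h chemical exposure of human HepaRG cells in serum-free induction medium; eight-point half-log series, top 100 uM, 0.5% DMSO vehicle; bidirectional fit versus DMSO.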
# [9] = read-out: adenosine kinase (ADK) gene, ADK (gene 132); assay: LTEA_HepaRG_ADK: Life Technologies and Expression Analysis (LTEA) Assay for adenosine kinase (ADK) gene using HepaRG (AID 2283471)
# Method in brief: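 Differentiated HepaRG cells dosed 48 h in serum-free induction medium, 0.5% DMSO vehicle, eight half-log concentrations from 100 uM, in duplicate. ADK mRNA by TaqMan qRT-PCR normalised to ACTB, GAPDH, POLR2A; bidirectional fit versus DMSO.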
# [10] = read-out: Alpha-fetoprotein (AFP) gene, AFP (gene 174); assay: LTEA_HepaRG_AFP: Life Technologies and Expression Analysis (LTEA) Assay for Alpha-fetoprotein (AFP) gene using HepaRG (AID 2283472)
# Method in brief: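 qRT-PCR (Fluidigm TaqMan) readout of AFP transcript, normalized to three housekeeping genes, fitted bidirectionally against 0.5% DMSO baseline. HepaRG cells received chemicals for 48 h in serum-free induction medium, top concentration 100 uM, half-log steps.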
# BCL2L11 (gene 10018) = assay: LTEA_HepaRG_BCL2L11: Life Technologies and Expression Analysis (LTEA) Assay for Bcl-2 (BCL2L11) gene using HepaRG (AID 2283473)
# Method in brief: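 Differentiated human HepaRG cells in serum-free induction medium were exposed in duplicate for 48 h to eight concentrations (top 100 uM, half-log steps, 0.5% DMSO). BCL2L11 mRNA was quantified by TaqMan qRT-PCR, normalized to ACTB/GAPDH/POLR2A, bidirectional fit versus DMSO.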
# [11] = read-out: Apolipoprotein A-V (APOA5) gene, APOA5 (gene 116519); assay: LTEA_HepaRG_APOA5: Life Technologies and Expression Analysis (LTEA) Assay for Apolipoprotein A-V (APOA5) gene using HepaRG (AID 2283474)
# Method in brief: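 Differentiated human HepaRG cells were exposed in duplicate for 48 h to eight half-log concentrations from 100 uM in 0.5% DMSO. APOA5 mRNA was quantified by TaqMan qRT-PCR, normalized to ACTB, GAPDH and POLR2A, and fitted bidirectionally against DMSO.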
# [12] = read-out: Apoptosis regulator Bcl-2 (Homo sapiens) (UniProt P10415); assay: LTEA_HepaRG_BCL2: Life Technologies and Expression Analysis (LTEA) Assay for Bcl-2 gene using HepaRG (AID 2283475)
# Method in brief: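 qRT-PCR read-out (Fluidigm TaqMan) of BCL2 transcript, normalised to three housekeeping genes, after 48 h chemical exposure of HepaRG cells; 8-point half-log series, top 100 uM, 0.5% DMSO vehicle. Gain or loss of signal fitted relative to DMSO baseline.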
# [13] = read-out: Bcl-2 (BID) gene, BID (gene 637); assay: LTEA_HepaRG_BID: Life Technologies and Expression Analysis (LTEA) Assay for Bcl-2 (BID) gene using HepaRG (AID 2283476)
# Method in brief: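 HepaRG, 48 h exposure, 8-pt half-log series, top 100 uM, 0.5% DMSO vehicle, duplicates. Readout: BID mRNA by TaqMan qRT-PCR; housekeeping-normalized; bidirectional curve fit vs DMSO baseline.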
# Caspase-3 (Homo sapiens) = Caspase-3 (Homo sapiens) (UniProt P42574); assay: LTEA_HepaRG_CASP3: Life Technologies and Expression Analysis (LTEA) Assay for cysteine-aspartic acid protease (CASP3) using HepaRG (AID 2283477)
# Chain of Caspase-3 (Homo sapiens) (P42574 whole entry, looked up): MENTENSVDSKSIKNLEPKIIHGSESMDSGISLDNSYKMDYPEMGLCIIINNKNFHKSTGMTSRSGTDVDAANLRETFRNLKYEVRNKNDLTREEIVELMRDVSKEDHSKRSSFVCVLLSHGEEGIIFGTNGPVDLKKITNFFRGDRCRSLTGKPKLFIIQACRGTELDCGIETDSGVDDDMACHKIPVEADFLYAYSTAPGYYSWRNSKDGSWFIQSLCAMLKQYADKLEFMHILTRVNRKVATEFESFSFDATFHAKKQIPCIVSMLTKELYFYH
# Method in brief: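 Differentiated human HepaRG cells in serum-free induction medium were exposed 48 h to 8-point half-log concentrations from 100 uM (0.5% DMSO vehicle). CASP3 mRNA was measured by qRT-PCR, normalised to ACTB, GAPDH and POLR2A, with bidirectional fitting against DMSO.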
# [14] = read-out: Cytochrome P450 (CYP24A1), CYP24A1 (gene 1591); assay: LTEA_HepaRG_CYP24A1: Life Technologies and Expression Analysis (LTEA) Assay for Cytochrome P450 (CYP24A1) using HepaRG (AID 2283478)
# Method in brief: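 Differentiated HepaRG cells, pre-cultured 48 h, were exposed in duplicate for 48 h in serum-free induction medium to 8 half-log concentrations (top 100 uM, 0.5% DMSO). CYP24A1 mRNA was quantified by TaqMan qRT-PCR, normalized to ACTB/GAPDH/POLR2A, fitted bidirectionally versus DMSO.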
# [15] = read-out: Cytochrome P450 (CYP1A2), CYP1A2 (gene 1544); assay: LTEA_HepaRG_CYP1A2: Life Technologies and Expression Analysis (LTEA) Assay for Cytochrome P450 (CYP1A2) using HepaRG (AID 2283479)
# Method in brief: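 Differentiated human HepaRG cells in serum-free induction medium were exposed in duplicate for 48 h to 8-point half-log concentrations up to 100 uM in 0.5% DMSO. CYP1A2 mRNA measured by qRT-PCR, normalized to ACTB, GAPDH, POLR2A; bidirectional fit vs DMSO.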
# [16] = read-out: cysteine-aspartic acid protease (CASP8), CASP8 (gene 841); assay: LTEA_HepaRG_CASP8: Life Technologies and Expression Analysis (LTEA) Assay for cysteine-aspartic acid protease (CASP8) using HepaRG (AID 2283480)
# Method in brief: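 Concentration-response in duplicate up to 100 uM (half-log steps, 0.5% DMSO) on differentiated HepaRG cultures for 48 h. Expression change of CASP8 mRNA is determined by TaqMan qRT-PCR with housekeeping-gene normalization.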
# [17] = read-out: Cytochrome P450 (CYP2B6), CYP2B6 (gene 1555); assay: LTEA_HepaRG_CYP2B6: Life Technologies and Expression Analysis (LTEA) Assay for Cytochrome P450 (CYP2B6) using HepaRG (AID 2283481)
# Method in brief: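 Differentiated HepaRG cells, serum-free induction medium, exposed 48 h in duplicate to 8-point half-log concentrations from 100 uM in 0.5% DMSO. CYP2B6 mRNA by qRT-PCR, normalized to ACTB, GAPDH, POLR2A; bidirectional fit versus DMSO.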
# [18] = read-out: Cytochrome P450 2C19 (Homo sapiens) (UniProt P33261); assay: LTEA_HepaRG_CYP2C19: Life Technologies and Expression Analysis (LTEA) Assay for CYP2C19 using HepaRG (AID 2283482)
# Method in brief: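 Differentiated human HepaRG cells were exposed for 48 h in serum-free induction medium to 8 concentrations (top 100 uM, half-log steps, 0.5% DMSO). CYP2C19 mRNA was measured by qRT-PCR, normalized to ACTB/GAPDH/POLR2A, and fitted bidirectionally against DMSO.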
# Chain of Broad substrate specificity ATP-binding cassette transporter ABCG2 (Homo sapiens) (Q9UNQ0 whole entry, looked up): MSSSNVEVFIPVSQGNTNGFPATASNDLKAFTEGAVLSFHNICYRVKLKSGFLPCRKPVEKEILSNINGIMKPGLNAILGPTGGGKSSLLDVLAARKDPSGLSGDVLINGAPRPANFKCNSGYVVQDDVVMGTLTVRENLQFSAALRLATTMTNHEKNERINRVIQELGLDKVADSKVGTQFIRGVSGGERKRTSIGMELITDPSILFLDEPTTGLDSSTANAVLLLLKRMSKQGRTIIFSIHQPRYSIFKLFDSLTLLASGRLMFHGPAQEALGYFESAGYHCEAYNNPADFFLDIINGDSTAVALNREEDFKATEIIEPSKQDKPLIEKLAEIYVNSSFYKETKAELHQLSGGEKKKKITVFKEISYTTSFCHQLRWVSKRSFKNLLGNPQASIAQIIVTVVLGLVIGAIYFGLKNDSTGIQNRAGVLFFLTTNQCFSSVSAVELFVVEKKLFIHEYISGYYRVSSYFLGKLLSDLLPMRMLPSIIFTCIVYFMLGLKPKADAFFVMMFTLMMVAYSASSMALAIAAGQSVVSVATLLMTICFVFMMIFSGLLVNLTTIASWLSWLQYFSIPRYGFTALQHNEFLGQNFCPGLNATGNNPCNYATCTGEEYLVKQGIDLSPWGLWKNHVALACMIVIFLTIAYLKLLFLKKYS
# Chain of Apoptosis regulator Bcl-2 (Homo sapiens) (P10415 whole entry, looked up): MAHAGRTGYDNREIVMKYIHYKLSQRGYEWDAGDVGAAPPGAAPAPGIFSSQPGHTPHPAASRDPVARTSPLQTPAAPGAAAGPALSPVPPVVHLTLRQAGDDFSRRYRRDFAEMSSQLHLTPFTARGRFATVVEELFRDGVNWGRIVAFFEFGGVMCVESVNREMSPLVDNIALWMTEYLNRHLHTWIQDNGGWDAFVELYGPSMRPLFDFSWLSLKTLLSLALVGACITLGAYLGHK
# Chain of Cytochrome P450 2C19 (Homo sapiens) (P33261 whole entry, looked up): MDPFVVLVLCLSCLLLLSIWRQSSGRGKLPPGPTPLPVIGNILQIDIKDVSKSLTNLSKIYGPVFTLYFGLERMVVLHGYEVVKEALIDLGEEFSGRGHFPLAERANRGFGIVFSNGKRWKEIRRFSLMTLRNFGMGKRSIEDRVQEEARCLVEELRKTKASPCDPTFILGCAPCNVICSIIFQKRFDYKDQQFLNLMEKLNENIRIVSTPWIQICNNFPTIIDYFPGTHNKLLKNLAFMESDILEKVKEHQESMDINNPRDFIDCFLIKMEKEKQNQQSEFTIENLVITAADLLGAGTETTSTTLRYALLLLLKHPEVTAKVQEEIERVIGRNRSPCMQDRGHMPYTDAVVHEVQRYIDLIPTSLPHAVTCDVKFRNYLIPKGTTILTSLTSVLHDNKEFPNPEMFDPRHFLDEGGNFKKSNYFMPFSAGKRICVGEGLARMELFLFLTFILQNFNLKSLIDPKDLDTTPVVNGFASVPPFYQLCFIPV
smiles,measurement,setting,value
CC(COc1ccc(Oc2ccccc2)cc1)Oc1ccccn1 (configuration not stated),outcome,[1],inactive
same,AC50,[2],29.2 µM (active)
same,AC50,[3],20.6 µM (active)
same,outcome,[4],inactive
same,outcome,[5],inactive
same,outcome,[6],inactive
same,outcome,[7],inactive
same,outcome,[8],inactive
same,outcome,[9],inactive
same,AC50,[10],38.9 µM (active)
same,outcome,BCL2L11 (gene 10018),inactive
same,outcome,[11],inactive
same,outcome,[12],inactive
same,outcome,[13],inactive
same,outcome,Caspase-3 (Homo sapiens),inactive
same,outcome,[14],inactive
same,AC50,[15],13.1 µM (active)
same,outcome,[16],inactive
same,AC50,[17],3.68 µM (active)
CC1(C(=O)Nc2ccc(O)c(Cl)c2Cl)CCCCC1,outcome,[1],inactive
same,outcome,[2],inactive
same,outcome,[3],inactive
same,outcome,[4],inactive
same,outcome,[5],inactive
same,outcome,[6],inactive
same,outcome,[7],inactive
same,outcome,[8],inactive
same,outcome,[9],inactive
same,outcome,[10],inactive
same,outcome,BCL2L11 (gene 10018),inactive
same,outcome,[11],inactive
same,outcome,[12],inactive
same,outcome,[13],inactive
same,outcome,Caspase-3 (Homo sapiens),inactive
same,outcome,[14],inactive
same,outcome,[15],inactive
same,outcome,[16],inactive
same,outcome,[17],inactive
same,outcome,[18],inactive
O=c1ccc(=O)[nH][nH]1,outcome,[1],inactive
same,outcome,[2],inactive
same,outcome,[3],inactive
same,outcome,[4],inactive
same,outcome,[5],inactive
same,outcome,[6],inactive
same,outcome,[7],inactive
same,outcome,[8],inactive
same,outcome,[9],inactive
same,outcome,[10],inactive
same,outcome,BCL2L11 (gene 10018),inactive
same,outcome,[11],inactive
same,outcome,[13],inactive
same,outcome,Caspase-3 (Homo sapiens),inactive
same,outcome,[14],inactive
same,outcome,[15],inactive
same,outcome,[16],inactive
same,AC50,[17],4.2 µM (active)
